A number with no mark means an inactive call.
Tested on: Vero E6 infected with SARS-CoV-2
Experiment: inhibition of SARS-CoV-2 cytopathic effect; higher = more antiviral protection, active = above 15
Conditions: 48 h

Row | Compound | inhibition of SARS-CoV-2 cytopathic effect (1 nM) [%] | inhibition of SARS-CoV-2 cytopathic effect (8.33 nM) [%] | inhibition of SARS-CoV-2 cytopathic effect (100 nM) [%] | inhibition of SARS-CoV-2 cytopathic effect (833.33 nM) [%] | inhibition of SARS-CoV-2 cytopathic effect (10000 nM)
1 | CCS(=O)(=O)N1CC(CC#N)(n2cc(-c3ncnc4[nH]ccc34)cn2)C1 [baricitinib] | 3.34 | -0.51 | -1.28 | 0.06 | -2.55%
2 | O=C(Nc1ccc(Br)cc1)c1cc(Br)cc(Br)c1O [tribomsalan] | -1.03 | -3.93 | -1.03 | -0.02 | 6.65%
3 | c1ccc(CNCc2ccc(CN3CCCNCCNCCCNCC3)cc2)nc1 | 0.27 | 1.15 | 3.41 | 1.72 | 2.99%
4 | CCc1cc2c(cc1CC)CC(NC[C@H](O)c1ccc(O)c3[nH]c(=O)ccc13)C2 [indacaterol] | -4.02 | -0.7 | -0.83 | -1.99 | -2.01%
5 | Cc1cc(Nc2nc(N[C@@H](C)c3ccc(F)cc3)c(C#N)cc2F)n[nH]1 | 0.59 | 0.82 | -1.14 | -3.33 | -13%
6 | OC1(c2ccc(Cl)c(C(F)(F)F)c2)CCN(CCCC(c2ccc(F)cc2)c2ccc(F)cc2)CC1 [penfluridol] | -1.2 | 2.8 | 1.5 | -2.41 | 33.9% (active)
7 | O=C(O)CSCC(=O)NC1CCSC1=O (stereo not given) [erdosteine] | 1.03 | 2.17 | 1.67 | -2.61 | 1.6%
8 | N=C(N)NCCCC[C@@H]1NC(=O)CCSSC[C@@H](C(N)=O)NC(=O)[C@@H]2CCCN2C(=O)[C@H](Cc2c[nH]c3ccccc23)NC(=O)[C@H](CC(=O)O)NC(=O)CNC1=O [eptifibatide] | -0.98 | 8.08 | 3.25 | 2.75 | -2.38%
9 | CO[C@H]1C[C@H](O[C@H]2[C@H](C)O[C@@H](O[C@@H]3/C(C)=C/C[C@@H]4C[C@@H](C[C@]5(C=C[C@H](C)[C@@H](C6CCCCC6)O5)O4)OC(=O)[C@@H]4C=C(C)[C@@H](O)[C@H]5OC/C(=C\C=C\[C@@H]3C)[C@]54O)C[C@@H]2OC)O[C@@H](C)[C@@H]1O [doramectin] | 0.81 | 1.22 | 1.24 | 0.55 | 2.69%
10 | Nc1nc(F)nc2c1ncn2[C@@H]1O[C@H](CO)[C@@H](O)[C@@H]1O [fludarabine] | -1.26 | -3.11 | -2.43 | 1.66 | -0.43%
11 | CCCN(CCC)[C@H]1CCc2cccc(O)c2C1 [8-hydroxy-DPAT] | -1.75 | 1.08 | 1.06 | -0.13 | -3.59%
12 | COc1cc(C[C@@H]2NCCc3cc(O)c(O)cc32)cc(OC)c1OC [trimethoquinol] | 0.9 | 0.73 | 1.88 | 0.62 | -5.45%
13 | COc1cc(/C=C/C(=O)CC(=O)/C=C/c2ccc(O)c(OC)c2)ccc1O [curcumin] | -1.79 | -0.65 | 1.73 | 4.68 | 23.4% (active)
14 | COc1ccc(-c2cc3c(C)nc(N)nc3n([C@H]3CC[C@H](OCCO)CC3)c2=O)cn1 | -0.21 | 2.83 | 0.43 | -10.1 | -10.3%
15 | C[C@@H](CN)CC(=O)O [3-methyl-GABA] | 0.49 | 0.52 | 1.28 | 1.08 | -0.34%
16 | COc1cccc(-c2ccc(NC(=O)C3=C(C(=O)O)CCC3)c(F)c2)c1 | 2.25 | 3.22 | 2.16 | 5.63 | 4.97%
